Tg IFNy HTS = inhibitors of Toxoplasma gondii growth with IFN-gamma; AID 1259416; actives 3.8% (n = 69,000); Toxoplasma gondii growth in IFN-gamma-treated host cells; active compounds read low; activity change, negative = inhibition, % (test concentration not listed); in the data active = activity change below about -70%, passing the limit was not always enough;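 also: host cells are HeLa cells infected with Toxoplasma gondii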
* hit, by the source's call; ! = not confirmed by another sample. Many of the other results were omitted from the sample, so hits are more common in it than they were.

What do the screens show for `NC(N)=NC(=O)c1cnccn1`?
Tg IFNy HTS: 12

How did CC(=O)N[C@H]1C[C@@H](c2cnn(-c3cccc(C)c3)c2)O[C@@H](C(C)C)C1 do in these assays?
Tg IFNy HTS: -6

Results for O=C(CCC(=O)N1CC(=O)Nc2ccccc21)Nc1cccc(-n2cccn2)c1 ?
Tg IFNy HTS: 1

What do the screens show for `CCCNC(=O)C1Cc2nc(-c3cccc(OC)c3)sc2N1C(C)C` (centres undefined)?
Tg IFNy HTS: 0

What do the screens show for `CCNC(=O)c1ccc2ccc(N(C)c3ccccc3)n2c1`?
Tg IFNy HTS: -4

Results for CC(C)(C)NC(=O)N1CCC(Nc2nccc(C(F)(F)F)n2)CC1 ?
Tg IFNy HTS: -62

How did CCCCCCCCNC(C)C(O)c1ccc(SC(C)C)cc1 (centres undefined) do in these assays?
Tg IFNy HTS: -78*!

What do the screens show for `Cc1oc(-c2cccc(Cl)c2)nc1CN(C)S(=O)(=O)c1ccc(F)cc1`?
Tg IFNy HTS: -16

What do the screens show for `CC(=O)[C@@]1(O)CC[C@H]2[C@@H]3CCC4=CC(=O)CC[C@]4(C)[C@H]3CC[C@@]21C`?
Tg IFNy HTS: 8

Results for CSc1sc(C(=O)Sc2ccc(Cl)cc2)cc1S(=O)(=O)C(C)C ?
Tg IFNy HTS: -79*

Results for O[C@H]1CCN(CC2CCOC2)[C@H]1Cc1ccccc1 (some centres undefined) ?
Tg IFNy HTS: 13

What do the screens show for `COc1ncccc1-c1ccc(NC(=O)c2cccnc2)c(C)c1`?
Tg IFNy HTS: -85*

Results for CC(C)(COC(=O)Nc1ccc(Cl)cc1)n1cccc1 ?
Tg IFNy HTS: 10

How did COc1ccc(C(=O)Nc2ccc(-c3nc(Cn4nc(C)cc4C)c(C)o3)cc2)cc1 do in these assays?
Tg IFNy HTS: -92*

What do the screens show for `CCCN1CCC(c2cc3c(ncn3C)c(-c3ccc(OC)cc3)n2)CC1`?
Tg IFNy HTS: 6

How did O=C(CN1C(=O)CCc2cc(S(=O)(=O)N3CCCC3)ccc21)N1CCC2(CC1)OCCO2 do in these assays?
Tg IFNy HTS: 29

Results for Nc1nc(=S)c2ncn([C@@H]3O[C@H](CO)[C@@H](O)[C@H]3O)c2[nH]1 ?
Tg IFNy HTS: -77*

How did Cc1cccc(CO[C@@H]2C[C@@H]3CN(C(=O)c4cscn4)CCN3C2)n1 do in these assays?
Tg IFNy HTS: -3

How did Cc1ccc(C)c(NC(=O)N2CCC3(CC2)Nc2cc(C)ccc2-n2cccc23)c1 do in these assays?
Tg IFNy HTS: -54

What do the screens show for `O=C(C[C@@H]1CC[C@H]2[C@@H](COC[C@H](O)CN2C(=O)c2ccncc2)O1)Nc1ccc(-c2ccccc2)cc1`?
Tg IFNy HTS: -43

How did Cc1nc(N2CCN(c3cc(=O)[nH]nc3-c3ccccc3)CC2)c2cnn(C)c2n1 do in these assays?
Tg IFNy HTS: -84*

How did O=C(NCC(c1cccnc1)c1c[nH]c2ccccc12)Nc1ccccc1C(F)(F)F (centres undefined) do in these assays?
Tg IFNy HTS: 114

What do the screens show for `CC(=O)C(Sc1nccc(-c2cccnc2)n1)C(C)=O`?
Tg IFNy HTS: -58

How did CC(O)CNc1nccc(CCC(F)(F)F)n1 (centres undefined) do in these assays?
Tg IFNy HTS: 8

What do the screens show for `O=S(=O)(c1cc(Cl)c(Cl)cc1Cl)N1CCCC1`?
Tg IFNy HTS: 3

Results for COc1cccc([C@@H]2CCCN(Cc3cc4n(n3)CCCNC4)C2)c1 ?
Tg IFNy HTS: -26

What do the screens show for `C[C@@H]1CN([C@@H](C)CO)S(=O)(=O)c2ccc(C#CC3(O)CCCC3)cc2O[C@H]1CN(C)C(=O)Nc1cccc(F)c1`?
Tg IFNy HTS: -92*

How did Nc1ccc2c(c1)nc(CO)n2CCCO do in these assays?
Tg IFNy HTS: 24

How did COc1ccc(-c2noc(CC(=O)NCc3ccccc3)c2-c2ccc(OC)cc2)cc1 do in these assays?
Tg IFNy HTS: -62

Results for CC(=O)NC12CC3CC(C1)CC(C(=O)NC(C)CCc1ccc(F)cc1)(C3)C2 (centres undefined) ?
Tg IFNy HTS: 8

What do the screens show for `CC1N(Cc2cccnc2)C(=O)COC12CCN(Cc1cnn(C)c1)CC2` (centres undefined)?
Tg IFNy HTS: 4

How did CN(CCN1CCOCC1)C1CCN(S(=O)(=O)c2ccc3[nH]c(=O)ccc3c2)CC1 do in these assays?
Tg IFNy HTS: 38

How did Cc1oc(C2CCN(S(=O)(=O)c3cccc(F)c3)CC2)nc1C(=O)N1CCCC1 do in these assays?
Tg IFNy HTS: 13

What do the screens show for `CC(CCCC(C)(C)O)Nc1ccc(-c2nccn2C)nn1` (centres undefined)?
Tg IFNy HTS: 165

How did O=C(c1cccnc1)N1CCc2c([nH]c3ccccc23)C1c1ccc(F)cc1 (centres undefined) do in these assays?
Tg IFNy HTS: 76

Results for CCOc1ccccc1C(=O)Nc1ccc(-c2nc(Cn3cc(C)cn3)c(C)o2)cc1 ?
Tg IFNy HTS: -45

What do the screens show for `c1nc(NN2CCCCC2)c2sccc2n1`?
Tg IFNy HTS: 36

Results for O=C1CCC2(CCN(c3ncc(F)cn3)CC2)N1Cc1cccc(F)c1 ?
Tg IFNy HTS: 1

How did CC(C)CN1C(=O)CCc2cc(NS(=O)(=O)c3ccccc3F)ccc21 do in these assays?
Tg IFNy HTS: -59
